Experimental findings from PubChem BioAssay are described below.

The nature of assay [1]: small molecules captured by biotinylated probe aFSTL3 – biochemical, small-molecule microarray, fluorescence 635/667, stem cell growth factor project, primary screen (AID 1064).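 Also: measures binding of the biotinylated anti-FSTL3 antibody to printed compounds.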 The following applies: higher = more signal.
The nature of assay [2]: binders from COS7 lysate, DM2A8 probe, primary screen, torsin A project, cell lysate, small-molecule microarray, fluorescence 635/667 (AID 1065). The following applies: higher = more signal, COS7 lysate expressing mutant human TOR1A.
A short description of assay [3]: small molecules captured by biotinylated probe aFGF2 – biochemical, small-molecule microarray, fluorescence 635/667, stem cell growth factor project, primary screen (AID 1067).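 Also: measures binding of biotinylated aFGF2 protein to printed compounds on slides; z-score merges feature fluorescence and signal-to-noise across triplicate slides.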 The following applies: higher = more signal.
Assay [4] is described as follows: small molecules captured by biotinylated probe aFGF10 – biochemical, small-molecule microarray, fluorescence 635/667, stem cell growth factor project, primary screen (AID 1071).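 Also: score merges 667 nm spot intensity and signal to noise from triplicate slides.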 The following applies: higher = more signal.
In assay [5] the target is Neurogenic locus notch homolog protein 2 (Homo sapiens) (UniProt Q04721). Kind of assay: small molecules binding Notch2 protein – biochemical, small-molecule microarray, 635 nm fluorescence, stem cell growth factors, primary screen (AID 1073). The following applies: higher = more signal.
In assay [6] the target is Pro-neuregulin-1, membrane-bound isoform (Homo sapiens) (UniProt Q02297). Put plainly: small molecules binding neuregulin-1 protein – biochemical, small-molecule microarray, fluorescence 635/667, psychiatric disease protein project, primary screen (AID 1075).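 Also: score combines 667 nm spot fluorescence with signal to noise.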 The following applies: NRG1 binding, 635 nm fluorescence, higher = more signal.
Assay [7] relates to Neuregulin-1 EGF-like domain. Kind of assay: small molecules binding NRG1 EGF domain – biochemical, small-molecule microarray, 635 nm fluorescence, primary screen (AID 1081).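 Also: binding of the protein to compounds printed on small-molecule microarray slides.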 The following applies: higher = more signal.
The nature of assay [8]: FRG1 expression reporter modulators in myotubes – cell-based, C2C12 myotubes, firefly/Renilla luciferase, luminescence, FRG1 inhibition for FSHD, primary screen (AID 1084). The following applies: FRG1 promoter luciferase, higher = more signal, called active from +8 up or from −8 down.
Assay [9] is described as follows: small molecules captured by biotinylated probe aFST – biochemical, small-molecule microarray, fluorescence 635/667, stem cell growth factor project, primary screen (AID 1086).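 Also: score merges 667 nm fluorescence with signal-to-noise of each printed compound spot.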 The following applies: higher = more signal.
Assay [10] in a line: binders of probe aHhip on microarray, primary screen, stem cell growth factor project, biochemical, small-molecule microarray, fluorescence 635/667 (AID 1087).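 Also: score merges spot fluorescence at 667nm with spot signal to noise ratio.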 The following applies: higher = more signal.

Activity calls are given as the source filed them.

Neurogenic locus notch homolog protein 2 (Homo sapiens), sequence (Q04721 whole entry, looked up, canonical isoform): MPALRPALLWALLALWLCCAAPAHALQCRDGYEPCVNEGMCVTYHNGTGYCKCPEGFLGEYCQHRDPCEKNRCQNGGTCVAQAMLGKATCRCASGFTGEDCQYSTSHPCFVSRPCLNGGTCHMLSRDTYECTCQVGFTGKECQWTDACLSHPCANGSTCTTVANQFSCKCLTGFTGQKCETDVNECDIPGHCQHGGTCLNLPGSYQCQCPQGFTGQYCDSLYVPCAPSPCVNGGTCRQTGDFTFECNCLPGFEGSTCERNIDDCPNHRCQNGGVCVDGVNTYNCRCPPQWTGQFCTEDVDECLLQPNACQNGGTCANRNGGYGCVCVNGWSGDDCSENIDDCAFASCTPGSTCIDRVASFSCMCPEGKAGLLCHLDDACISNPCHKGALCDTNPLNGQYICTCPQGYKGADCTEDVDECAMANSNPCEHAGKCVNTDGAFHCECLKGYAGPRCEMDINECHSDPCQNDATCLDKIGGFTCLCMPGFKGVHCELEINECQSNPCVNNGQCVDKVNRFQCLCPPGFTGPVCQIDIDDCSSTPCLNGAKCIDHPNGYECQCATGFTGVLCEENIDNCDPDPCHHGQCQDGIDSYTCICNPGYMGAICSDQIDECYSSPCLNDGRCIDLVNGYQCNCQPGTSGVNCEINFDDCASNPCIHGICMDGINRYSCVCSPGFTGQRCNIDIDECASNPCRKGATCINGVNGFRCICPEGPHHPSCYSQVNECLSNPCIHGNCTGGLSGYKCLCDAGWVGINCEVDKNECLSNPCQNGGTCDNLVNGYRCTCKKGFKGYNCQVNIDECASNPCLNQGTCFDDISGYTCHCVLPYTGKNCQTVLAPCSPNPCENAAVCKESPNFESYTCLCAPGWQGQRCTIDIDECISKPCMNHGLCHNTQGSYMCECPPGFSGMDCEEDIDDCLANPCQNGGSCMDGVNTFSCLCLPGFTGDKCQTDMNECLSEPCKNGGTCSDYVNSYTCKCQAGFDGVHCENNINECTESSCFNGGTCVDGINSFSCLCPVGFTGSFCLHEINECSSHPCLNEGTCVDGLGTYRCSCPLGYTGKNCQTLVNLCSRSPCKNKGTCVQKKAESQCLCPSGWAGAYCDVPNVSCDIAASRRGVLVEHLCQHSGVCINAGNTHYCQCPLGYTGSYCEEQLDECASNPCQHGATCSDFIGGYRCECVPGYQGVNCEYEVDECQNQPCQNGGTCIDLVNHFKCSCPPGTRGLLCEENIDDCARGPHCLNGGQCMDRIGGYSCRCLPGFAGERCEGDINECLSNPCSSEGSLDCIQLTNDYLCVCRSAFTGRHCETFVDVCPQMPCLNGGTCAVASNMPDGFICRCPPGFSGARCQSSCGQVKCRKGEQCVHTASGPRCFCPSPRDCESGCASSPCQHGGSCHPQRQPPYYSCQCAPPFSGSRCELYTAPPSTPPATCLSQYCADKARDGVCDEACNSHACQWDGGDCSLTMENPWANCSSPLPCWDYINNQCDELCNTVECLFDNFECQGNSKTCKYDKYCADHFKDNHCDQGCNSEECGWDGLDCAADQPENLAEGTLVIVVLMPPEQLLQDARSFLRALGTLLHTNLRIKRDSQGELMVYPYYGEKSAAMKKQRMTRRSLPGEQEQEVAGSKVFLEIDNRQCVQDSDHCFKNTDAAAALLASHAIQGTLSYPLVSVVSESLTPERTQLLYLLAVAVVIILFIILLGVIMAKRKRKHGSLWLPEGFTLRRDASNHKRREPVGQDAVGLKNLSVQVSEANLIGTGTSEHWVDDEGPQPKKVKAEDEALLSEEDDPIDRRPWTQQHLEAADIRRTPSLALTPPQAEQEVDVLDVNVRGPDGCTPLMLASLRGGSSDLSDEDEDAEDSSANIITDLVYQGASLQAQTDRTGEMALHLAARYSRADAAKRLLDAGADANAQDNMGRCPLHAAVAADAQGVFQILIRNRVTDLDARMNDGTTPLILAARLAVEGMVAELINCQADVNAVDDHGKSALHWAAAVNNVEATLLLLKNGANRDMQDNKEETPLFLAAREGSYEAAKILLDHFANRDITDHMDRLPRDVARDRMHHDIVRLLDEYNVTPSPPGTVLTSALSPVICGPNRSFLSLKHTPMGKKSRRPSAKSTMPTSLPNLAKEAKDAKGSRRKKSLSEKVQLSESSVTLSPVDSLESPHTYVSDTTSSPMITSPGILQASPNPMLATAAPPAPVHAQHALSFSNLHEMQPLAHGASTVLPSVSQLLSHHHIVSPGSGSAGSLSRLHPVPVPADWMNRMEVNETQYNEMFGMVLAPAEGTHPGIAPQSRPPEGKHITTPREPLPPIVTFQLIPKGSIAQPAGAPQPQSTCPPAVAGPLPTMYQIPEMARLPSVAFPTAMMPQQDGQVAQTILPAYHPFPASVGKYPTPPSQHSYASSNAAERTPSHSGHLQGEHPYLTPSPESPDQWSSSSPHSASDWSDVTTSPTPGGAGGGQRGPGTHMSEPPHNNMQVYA
Pro-neuregulin-1, membrane-bound isoform (Homo sapiens), sequence (Q02297 whole entry, looked up, the tested form may be a part, canonical isoform): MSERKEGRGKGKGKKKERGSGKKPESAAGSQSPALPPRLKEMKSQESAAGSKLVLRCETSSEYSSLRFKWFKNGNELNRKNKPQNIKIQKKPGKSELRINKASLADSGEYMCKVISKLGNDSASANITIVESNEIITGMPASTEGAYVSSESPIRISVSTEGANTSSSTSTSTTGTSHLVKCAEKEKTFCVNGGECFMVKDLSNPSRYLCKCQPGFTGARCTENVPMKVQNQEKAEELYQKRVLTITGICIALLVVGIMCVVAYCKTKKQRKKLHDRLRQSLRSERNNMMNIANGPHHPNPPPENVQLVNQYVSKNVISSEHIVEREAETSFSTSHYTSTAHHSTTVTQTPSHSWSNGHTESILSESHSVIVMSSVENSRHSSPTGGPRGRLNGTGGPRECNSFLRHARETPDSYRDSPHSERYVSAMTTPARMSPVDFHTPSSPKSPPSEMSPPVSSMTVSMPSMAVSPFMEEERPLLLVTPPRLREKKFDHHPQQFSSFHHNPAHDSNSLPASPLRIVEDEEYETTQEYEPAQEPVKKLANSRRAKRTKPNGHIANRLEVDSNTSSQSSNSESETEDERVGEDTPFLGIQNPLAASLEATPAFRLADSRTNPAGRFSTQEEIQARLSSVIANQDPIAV

For the molecule `CN(C)C(=O)[C@@]1(Cc2ccccc2N=[N+]=[N-])COC(c2ccc(OCCCO)cc2)=N1`, the composite z-score in [1] came to 0.541; in [2], 0.33; in assay [3] it was 0.0493; in [4], 1.02; in assay [5], 0.687; in assay [6], 1.05. Further, the composite z-score was found to be 1.33 in assay [7], 0.495 in [9] and 0.0349 in assay [10]. Besides, the z-score in assay [8] was -0.927 (inactive).

Take `C=CCNC(=O)[C@@H]1[C@H]2C(=O)O[C@H](c3ccccc3)[C@H](c3ccccc3)N2[C@H](c2ccccc2OCCO)[C@@]12C(=O)N(C(=O)OCCOC)c1ccc(C#CC3=CCCCC3)cc12`: the composite z-score is -0.0809 in assay [1]; 0.683 in assay [2]; 0.0496 in assay [3]; 0.586 in assay [4]; -0.0189 in assay [5]; 0.457 in [6]. Further, the composite z-score in [7] is 1.2; in [9], 0.206; in assay [10], -0.178. Further, the z-score in [8] is -1.11 (inactive).

In the case of `COc1ccc(C(O)C2C=CC3C(=O)N(C)C(=O)C3N2N2CCCCC2)cc1` (stereo not given), the composite z-score was -0.162 in assay [1]; 1.42 in [2]; 0.213 in assay [3]; 1 in assay [4]; 1.65 in assay [5]; 1.61 in assay [6]. The composite z-score in [7] is 1.38; in [9], 0.201; in assay [10] it was -0.283. For the same molecule, the z-score in [8] is 1.51 (inactive).

For the molecule `CCCN1C(=O)[C@]2(Cc3ccccc3)N=C(c3ccc(OCCCO)cc3)O[C@@H]2c2ccccc21`, the composite z-score in assay [1] is 0.224; in assay [2] it was 1.12; in [3], -0.0226; in [4], 0.347; in assay [5] it was 0.415; in [6], 0.305. Besides, the values for the composite z-score in assay [7], in assay [9] and in assay [10] were 1.3, 0.195 and -0.198, respectively. For the same molecule, the z-score in [8] is -0.355 (inactive).

As to `COCCOC(=O)N1C(=O)[C@@]2(c3cc(C#CC4(O)CCCCCC4)ccc31)[C@H](c1ccccc1OCCO)N1[C@H](c3ccccc3)[C@H](c3ccccc3)OC(=O)[C@H]1[C@@H]2C(N)=O`, the composite z-score is -0.452 in assay [1]; 0.447 in [2]; 0.0038 in assay [3]; 0.498 in assay [4]; 1.35 in assay [5]; 0.102 in [6]. For the same molecule, the composite z-score in [7] was 1.16; in assay [9] it was 0.489; in assay [10], -0.0672. Besides, in [8], the z-score was -1.17 (inactive).

As for `COc1ccc([Si](C)(C)[C@H]2[C@H](CCn3cc(CCO)nn3)O[C@@]3(C(=O)N(Cc4ccc(N5C(=O)c6cccc7cccc5c67)cc4)c4ccccc43)[C@@H]2C)cc1`, the composite z-score in assay [1] was -0.619; in [2], 0.355; in [3], -0.0583; in [4] it was 0.53; in assay [5], 0.611; in [6], 1.16. For the same molecule, the composite z-score in assay [7] amounted to 1.1; in [9], 0.372; in [10] it was 0.0695. Besides, the z-score in [8] is -4.65 (inactive).

As for `C[C@]1(C(=O)O)c2ccccc2C(=O)N(Cc2ccccc2)[C@H]1c1ccc(CO)cc1`, the composite z-score was 1.63 in assay [1]; -0.646 in assay [2]; -0.116 in [3]; -1.03 in assay [4]; -1.24 in assay [5]; 0.869 in assay [6]. Besides, the results for the composite z-score in assay [7], in assay [9] and in assay [10] were 0.521, -0.42 and -0.164, respectively. For the same molecule, the z-score in assay [8] is -0.319 (inactive).

`CCOc1cc(C(O)C2C=CC3C(=O)N(C4CCCCC4)C(=O)C3N2Nc2ccc(OC)cc2)ccc1O` (stereo not given): the composite z-score in assay [1] came to 0.26; in assay [2], 0.456; in [3], 0.0465; in [4] it was 0.339; in assay [5], 1.64; in assay [6], 1.72. Besides, the composite z-score in [7] was 1.28; in assay [9], 0.775; in [10], -0.132. Also, in [8], the z-score is 1.79 (inactive).

Turning to `O=C1NC(=O)C2C1C=CC(C(O)c1c(F)cccc1Cl)N2Nc1ccccn1` (stereo not given), the composite z-score in assay [1] was 0.154; in assay [2] it was 0.238; in assay [3] it was 0.0182; in assay [4], 0.474; in assay [5] it was 0.55; in assay [6] it was 1.53. The values for the composite z-score in assay [7], in assay [9] and in [10] were 0.633, -0.014 and 0.0576, respectively. The z-score in assay [8] was 0.569 (inactive).

Consider `CC(=O)n1cc(C(O)C2C=CC3C(=O)N(c4ccccc4)C(=O)C3N2Nc2ccccc2)c2ccccc21` (stereo not given), for which the composite z-score in [1] is 1.87; in [2] it was 0.489; in assay [3], 0.447; in assay [4] it was 0.893; in assay [5] it was 1.52; in [6], 0.837. Also, the composite z-score is 1.11 in assay [7], 1.1 in [9] and -0.0702 in assay [10]. Besides, the z-score in [8] was 0.621 (inactive).

For the molecule `Cc1c(NC(=O)/C(C#N)=C/C=C/c2ccc(N(C)C)cc2)c(=O)n(-c2ccccc2)n1C`, the composite z-score in [1] was -0.266; in [2], 0.297; in assay [3], 0.29; in assay [4], 0.82; in [5] it was 1.18; in assay [6], 1.49. Besides, the values for the composite z-score in [7], in assay [9] and in assay [10] were 1.17, 0.512 and 0.409, respectively. The z-score in assay [8] was 3.7 (inactive).

With `[N-]=[N+]=Nc1ccccc1C[C@@]1(C(=O)O)N=C(c2ccc(OCCCO)cc2)O[C@@H]1c1ccccc1`, the composite z-score in [1] is 0.0693; in assay [2] it was -0.518; in assay [3] it was 0.0248; in assay [4], 0.303; in [5], 1.35; in [6], 1.75. Also, the composite z-score in assay [7] was 1.24; in assay [9], 0.827; in assay [10], -0.0765. The z-score in assay [8] is 0.835 (inactive).

On to `O=C1c2ccccc2[C@](Cc2ccccc2I)(C(=O)NCc2ccccc2)[C@H](c2ccc(CO)cc2)N1C1CCCCC1`, for which the composite z-score is -0.126 in assay [1]; 0.106 in assay [2]; -0.0291 in [3]; 0.753 in [4]; 1.13 in assay [5]; 1.76 in [6]. The values for the composite z-score in assay [7], in assay [9] and in assay [10] were 1.27, 0.671 and 0.189, respectively. Also, the z-score in assay [8] was -1.6 (inactive).

Consider `C[C@H]1ON(c2ccc(C(=O)OC(C)(C)C)cc2)[C@@H](c2ccc(O)cc2)[C@@H]1C(=O)N1C(=O)OC[C@@H]1c1ccccc1`, for which the composite z-score in [1] is -0.565; in assay [2], -0.156; in assay [3] it was -0.117; in assay [4] it was 0.686; in assay [5], 1.42; in assay [6] it was 0.464. Moreover, the values for the composite z-score in [7], in [9] and in [10] were 1.15, 0.184 and -0.0022, respectively. Moreover, the z-score in assay [8] is -0.308 (inactive).
